# Screen size: about 360,000 compounds; about 2,900 (0.81%) were called active.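 How the source made its calls: active means inhibition above the mean inhibition across every tested compound plus 3 SD (cut at about 22% in these data); inactive means the rest.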 The list comes from a sample in which actives are over-represented; it also holds similar structures and randomly drawn compounds.
# Molecular target: Perilipin-5 (Homo sapiens) + 1-acylglycerol-3-phosphate O-acyltransferase ABHD5 (Homo sapiens) (UniProt Q00G26+Q8WTS1)
# Test: blockers of ABHD5 binding to perilipin-5 – cell lysate, split luciferase complementation, luminescence, primary screen (AID 602281);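 further: 0% = DMSO only wells and the 100% control is not disclosed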
# Details: Split G. princeps luciferase complementation, 4 h, at 4 µM, active compounds read high
# Chain of Perilipin-5 (Homo sapiens) + 1-acylglycerol-3-phosphate O-acyltransferase ABHD5 (Homo sapiens) (Q00G26 whole entry, looked up): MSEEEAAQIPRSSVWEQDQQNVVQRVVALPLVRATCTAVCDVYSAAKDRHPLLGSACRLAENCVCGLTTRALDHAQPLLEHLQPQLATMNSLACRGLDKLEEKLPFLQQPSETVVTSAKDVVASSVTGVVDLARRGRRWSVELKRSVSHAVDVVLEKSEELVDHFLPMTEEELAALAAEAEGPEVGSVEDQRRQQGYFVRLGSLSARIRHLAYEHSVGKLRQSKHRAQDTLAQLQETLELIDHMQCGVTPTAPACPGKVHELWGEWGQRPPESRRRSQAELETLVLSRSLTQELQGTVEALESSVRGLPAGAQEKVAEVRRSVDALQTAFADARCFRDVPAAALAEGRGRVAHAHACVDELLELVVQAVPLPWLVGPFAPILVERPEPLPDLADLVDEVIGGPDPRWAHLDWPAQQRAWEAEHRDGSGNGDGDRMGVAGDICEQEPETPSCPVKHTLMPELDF
# Chain of Perilipin-5 (Homo sapiens) + 1-acylglycerol-3-phosphate O-acyltransferase ABHD5 (Homo sapiens) (Q8WTS1 whole entry, looked up): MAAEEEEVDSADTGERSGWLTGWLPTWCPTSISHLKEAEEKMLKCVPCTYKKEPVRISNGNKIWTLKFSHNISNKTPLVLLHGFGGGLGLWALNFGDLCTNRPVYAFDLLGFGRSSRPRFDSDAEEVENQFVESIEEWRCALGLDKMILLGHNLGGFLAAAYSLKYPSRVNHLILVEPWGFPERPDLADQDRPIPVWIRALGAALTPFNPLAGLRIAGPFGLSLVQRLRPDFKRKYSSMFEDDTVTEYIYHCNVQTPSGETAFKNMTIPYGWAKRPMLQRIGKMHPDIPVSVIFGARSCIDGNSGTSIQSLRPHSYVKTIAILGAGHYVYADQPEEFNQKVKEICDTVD
row,SMILES,inhibition
1,O=C(Cc1ccccc1)N1CCN(S(=O)(=O)c2ccc([N+](=O)[O-])cc2)CC1,1.18% (inactive)
2,CC(=O)NC1=NN(C(C)=O)C(C)(CCS(=O)(=O)c2ccc(Cl)c(Cl)c2)S1 (centres undefined),2.36% (inactive)
3,C#CCOCCOCCOCCNc1nc(N2CCN(C(=O)CCCCCCCCCCNC(=O)Cn3cc(CCCCCN)nn3)CC2)nc(N2CCN(C(=O)CCCCCCCCCCNC(=O)[C@H](CO)n3cc(CCCSC)nn3)CC2)n1,44% (active)
4,CN(C)c1cc(N)c2ccccc2n1 (tested in a mixture with another compound),-3.32% (inactive)
5,COc1ccc(C(C(=O)NCc2ccccc2)n2c(=O)c(-c3ccccc3)nc3ccccc32)cc1 (centres undefined),18.6% (inactive)
6,CCOC(=O)Cc1csc(NC(=O)CSc2nnc(-c3cccnc3)n2Cc2ccco2)n1,5.88% (inactive)
7,CC1CCCC(NC(=O)COC(=O)c2ccccc2C(=O)N(C)C2CCCCC2)C1C (centres undefined),1.5% (inactive)
8,O=C(CC(=O)c1cccnc1)c1ccccc1,-23.9% (inactive)
9,COc1cc(C(=O)NNC(=O)c2ccc(S(=O)(=O)N3CCCCC3)cc2)cc(OC)c1OC,0.06% (inactive)
10,CCCCOC(=O)CNc1nnc(SCC(=O)OCC)[nH]c1=O,55.4% (active)
11,C[C@@H](CN1CCC[C@H]1CN1C(N)=NC[C@@H]1Cc1ccccc1)N1C[C@@H](Cc2ccccc2)N(CCCC2CCCC2)C1=N,34.8% (active)
12,Cc1nc2sc(C(c3ccco3)N3CCC4(CC3)OCCO4)c(O)n2n1 (centres undefined),22.7% (active)
13,CCN1CCN(C(=O)Cn2nc(C)n3c(cc4c(OC)cccc43)c2=O)CC1,0.48% (inactive)
14,CN(CC(=O)NCCc1ccccc1)S(=O)(=O)c1cnc[nH]1,1.21% (inactive)
15,O=C(CCc1nnc2ccc(NCc3ccco3)nn12)Nc1cc(F)ccc1F,22.5% (active)
16,Cc1ccc(CSCCNC(=O)CN(c2ccc(F)cc2)S(C)(=O)=O)cc1,-1.09% (inactive)
17,C=C(C)C(=O)O[C@H]1C/C(C)=C\C(=O)/C=C(\C)[C@H](O)[C@@H]2OC(=O)C(=C)[C@@H]21,27% (active)
18,COc1ccc(S(=O)(=O)N2CCCCC2)cc1NC(=O)C1CC(=O)N(c2ccc3c(c2)OCCO3)C1 (centres undefined),12.7% (inactive)
19,COC(C[C@@H]1O[C@@H]1C(=O)[C@H](C)OCc1ccccc1)OC,-0.78% (inactive)
20,COc1cccc(N2CC(NS(=O)(=O)c3cccs3)CC2=O)c1 (centres undefined),0.8% (inactive)
21,COc1cc(C)c(C)cc1S(=O)(=O)N1CCCc2ccccc21,3.45% (inactive)
22,Cc1ccc(-c2nnc(C)c(N3CC(C)OC(C)C3)n2)cc1 (centres undefined),-1.84% (inactive)
23,COc1cc(N2C(=O)c3ccccc3C2=O)c(Cl)cc1C(=O)OCC(=O)N1CCOCC1,-1.51% (inactive)
24,c1ccc(CC2CCN(c3nc4ccccc4n4cnnc34)CC2)cc1,-9.78% (inactive)
